# Test results as given in PubChem BioAssay AID1986 (Sanford-Burnham Center for Chemical Genomics, 2009).
# Values joined by “and” are separate entries in the source; they are usually repeats but may differ in a detail not shown here. Equal values may be shown once. Out of some 290,000 compounds screened, about 890 (0.31%) were called active. Rule as the data show it: active = inhibition mostly above about 52% (no sharp cut-off); inactive = mostly below about 76%. Many of the other results were omitted from the sample, so actives are more common in it than they were.
# Experiment: cell-free HIV fusion peptide-binding blockers – biochemical, uHTS, fluorescence dequenching, primary screen (AID 1986)
# Settings: 30 min, stronger effect = higher value
# [1] = measured here: repeat confirmation average inhibition, at 18.6 µM
SMILES,inhibition (at 20 µM),inhibition [1]
Cc1cc(/C=C2\C(=O)NC(=O)N(Cc3ccccc3)C2=O)c(C)n1-c1ccc(Cl)c(C(=O)O)c1,52.5% (active),–
Cc1ccccc1N1C(=O)NC(=O)/C(=C\c2cc(Br)c(N3CCOCC3)o2)C1=O,147% (inactive),–
Cc1ccc2c(c1Cl)NC(C(=O)O)C1CC(Sc3ccccc3[N+](=O)[O-])C(Cl)C21 (stereo not drawn),63% (inactive),28%
O=C(O)c1ccc(N=Cc2c(O)[nH]c(=O)[nH]c2=O)cc1,15.8% (inactive),–
CCC1CCCCN1P(=O)(c1ccc(C)o1)C(C)(C)C (stereo not drawn),5.9% (inactive),–
NC(=O)c1cn(C2CCCCC2)c2ccccc2c1=O,-1.7% (inactive),–
CCn1nc(-c2cccs2)nc2c(=O)n(C)c(=O)nc1-2,1.6% (inactive),–
O=C1NC(=O)N(c2ccc3c(c2)OCO3)C(=O)/C1=C/c1cccs1,12.1% (inactive),–
COCCCNC(=O)Cn1cc(/C=C2\C(=O)NC(=O)N(c3ccccc3F)C2=O)c2ccccc21,159% (inactive),–
CN1C(=O)/C(=C\c2ccc(N3CCCCCC3)cc2)C(=O)NC1=S,1.7% (inactive),–
CC(C)n1c(=O)c(C=Nc2ccc(Cl)cc2)c(O)n(Cc2ccco2)c1=O,52.7% (inactive),4.1%
N#Cc1c(/N=C/c2ccc(O)cc2O)sc2c1C1CCN2CC1,3% (inactive),–
CCN(CC)c1ccc(/C=C2\C(=O)NC(=S)N(C)C2=O)o1,149% (inactive),–
CCc1cc(=O)oc2c(C)c(OCC(=O)N3C[C@H]4C[C@@H](C3)c3cccc(=O)n3C4)ccc12,1.3% (inactive),–
COc1ccc(C(=O)CC2(CC(=O)c3ccc(OC)cc3)C(=O)N(C)C(=O)N(C)C2=O)cc1,3.7% (inactive),–
O=C(COc1ccccc1)c1cn(Cc2ccccc2)c2ccccc12,80.8% (active),–
CN1C(=O)C(=Cc2cn(CC(=O)N3CCCC3)c3ccccc23)C(=O)N(C)C1=O,9.1% (inactive),–
O=C1NC(=O)N(c2ccc3c(c2)OCO3)C(=O)/C1=C/c1ccc(N2CCCCC2)o1,0.8% (inactive),–
CCOP(=O)(OCC)C(NC(=O)C(C)C)C(Cl)(Cl)Cl (stereo not drawn),0.1% (inactive),–
CC(Cc1ccccc1)[n+]1cc(/N=C(\[O-])Nc2ccccc2)on1 (stereo not drawn),-1.8% (inactive),–
Cc1ccccc1N1C(=O)/C(=C/c2ccco2)C(=O)NC1=S,76.1% (active),–
O=P(/C(=N/O)N1CCOCC1)(N1CCOCC1)N1CCOCC1,2.4% (inactive),–
CC(C)n1c(=O)c(C=Nc2ccc(Br)cc2)c(O)n(Cc2ccco2)c1=O,66.2% (active),–
CCN(CC)c1ccc(C=C2C(=O)N(C)C(=S)N(C)C2=O)o1,91% (active),50.9%

SMILES,inhibition (at 20 µM),inhibition [1]
CN1CCC(C)(O)C2CCCCC21 (stereo not drawn),-1.3% (inactive),–
CCCCCC(=O)N[C@@H](c1ccccc1)[C@@H](O)C(=O)O[C@H]1C[C@@]2(O)[C@@H](OC(=O)c3ccccc3)C3[C@](C)(C(=O)[C@H](O)C(=C1C)C2(C)C)[C@@H](OC1OCC(O)C(O)C1O)C[C@H]1OC[C@@]31OC(C)=O (stereo partly drawn),0% (inactive),–
O=C(C1c2ccccc2C(=O)N2CCc3ccccc3C12)N1CCC2(CC1)OCCO2 (stereo not drawn),-2.3% (inactive),–
Cc1cc(/C=C2\C(=O)NC(=O)N(c3ccccc3)C2=O)c(C)n1-c1ccc(C(=O)O)c(Cl)c1,9.8% (inactive),–
O=C1Nc2ccc(Br)cc2C(c2ccc(Cl)cc2)=NC1O (stereo not drawn),-1.3% (inactive),–
CC1Oc2cc3c(-c4c(O)cc(O)c5c(O)c6c(cc45)OC(C)C(C)C6=O)c(O)cc(O)c3c(O)c2C(=O)C1C (stereo not drawn),54.2% (active),–
CC(=O)c1c(C)n(Cc2ccccc2Cl)c2ccc(O)cc12,-2.4% (inactive),–
COC(=O)N(C)c1ccc(C(O)(C(=O)OC)C(F)(F)F)cc1 (stereo not drawn),0% (inactive),–
O=C1NC(=O)[C@]2(Cc3ccccc3N3CCN(c4ccccc4)CC32)C(=O)N1Cc1ccccc1 (stereo partly drawn),1.5% (inactive),–
COC(=O)Cn1cc(C=C2C(=O)NC(=O)NC2=O)c2ccccc21,10% (inactive),–
CC(C)(C)C(=O)c1cn(Cc2ccccc2)c2ccccc12,-0.8% (inactive),–
CC(=O)c1ccc2c(c1)C1C(Cl)C(Sc3ccccc3[N+](=O)[O-])CC1C(C(=O)O)N2 (stereo not drawn),54.5% (inactive),1.3%
CCn1cc(C=C2C(=O)N(C)C(=O)N(C)C2=O)c2ccccc21,6.6% (inactive),–
COCCNC(=O)Cn1cc(/C=C2\C(=O)NC(=O)N(c3ccccc3F)C2=O)c2ccccc21,159% (inactive),–
CCOc1ccc(N2C(=O)NC(=O)/C(=C\c3ccc(N4CCCCC4)o3)C2=O)cc1,152% (inactive),–
O=C1NC(=O)N(c2ccc3c(c2)OCO3)C(=O)/C1=C\c1ccc(-c2ccccc2C(=O)O)o1,22.4% (inactive),–
O=C(O)c1cccc2c1NC(C(=O)O)C1CC(Sc3ccccc3[N+](=O)[O-])C(Cl)C21 (stereo not drawn),63.2% (active),–
O=c1[nH]c(=O)n(-c2ccccc2F)c(O)c1/C=C1\C=Nc2ccccc21,20.7% (inactive),–
CCOC(=O)C1C(=O)N(C)C2(C)CC1c1ccccc1O2 (stereo not drawn),1.4% (inactive),–
O=c1[nH]c(=O)n(Cc2ccccc2)c(O)c1/C=C1\C=Nc2ccccc21,102% (active),66.2%
CN1CCN(c2ccccc2N)CC1,1.6% (inactive),–
FC(F)(F)c1ccccc1NC1=NCCCS1,-1% (inactive),–
CCOP(=O)(OCC)/C(C#N)=C/c1ccoc1,13.5% (inactive),–
O=C1NC(=O)N(c2ccccc2F)C(=O)/C1=C/c1ccc(Sc2nc3ccccc3[nH]2)o1,39% (inactive),–

SMILES,inhibition (at 20 µM),inhibition [1]
COc1ccc(-c2nc3ccc(C(=O)N4CCC5(CC4)OCCO5)cc3nc2-c2ccc(OC)cc2)cc1,-1.1% (inactive),–
CCCCn1c(O)c(/C=C2\C=Nc3ccccc32)c(=O)[nH]c1=O,78.2% (active),–
C=CCn1c(O)c(/C=C2\C=Nc3ccccc32)c(=O)[nH]c1=O,12.9% (inactive),–
O=C1NC(=S)N(c2ccccc2)C(=O)/C1=C/c1ccco1,29.6% (inactive),–
CC(C)Cc1nnc(NC(=O)CCC(=O)N2CCC3(CC2)OCCO3)s1,-0.2% (inactive),–
CCOC(=O)c1c(C)c(P(=S)(N2CCOCC2)N2CCOCC2)n(C)c1C,-1.8% (inactive),–
CC1=C(C(=O)O)N2C(=O)C(NC(=O)Cc3ccccc3)C2SC1 (stereo not drawn),3.3% (inactive),–
O=C1NC(=O)C(=Cc2ccc(N3CCOCC3)o2)C(=O)N1,127% (inactive),–
O=C(O)Cn1cc(C=C2C(=O)NC(=O)NC2=O)c2ccccc21,4.8% (inactive),–
CCOC(=O)C1CCN(Cc2ccc(Cl)nc2)CC1,-0.9% (inactive),–
O=C(Cn1cc(C=C2C(=O)NC(=O)NC2=O)c2ccccc21)NCC1CCCO1 (stereo not drawn),61.4% (active),112%
Cc1nc2ccc(Cl)cc2c(=O)n1-c1ccc([N+](=O)[O-])cc1,-1.1% (inactive),–
CCN1C(=O)NC(=O)/C(=C\c2cn(CC(=O)N3CCCCC3)c3ccccc23)C1=O,92.7% (active),–
CCn1nc(/C=C/c2ccccc2)nc2c(=O)n(C)c(=O)nc1-2,1.1% (inactive),–
Cc1ccc(-n2c(O)c(C=NC3CCCC3)c(=O)[nH]c2=O)c(C)c1,2.6% (inactive),–
COCCNC(=O)Cn1cc(C=C2C(=O)NC(=O)NC2=O)c2ccccc21,43.1% (inactive),–
CCn1nc(-c2ccccc2)nc2c(=O)n(C)c(=O)nc1-2,80.2% (active),60.9%
O=C1NC(=O)N(c2ccc3c(c2)OCO3)C(=O)/C1=C/c1ccc(N2CCCC2)o1,111% (active),89.9%
CC(C)n1c(=O)c(C=Nc2ccc(F)cc2)c(O)n(Cc2ccco2)c1=O,0.1% (inactive),–
CN1C(=O)C(=Cc2ccc(Sc3ccccc3)o2)C(=O)N(C)C1=O,15.9% (inactive),–
COc1ccc(CCNCc2cccn2C)cc1,-1.8% (inactive),–
Fc1ccc(Cn2nnnc2C(c2ccc(F)cc2)N2CC=C(c3ccc(F)cc3)CC2)cc1 (stereo not drawn),-1.1% (inactive),–
CCOC(=O)Cn1cc(C=C2C(=O)N(C)C(=O)N(C)C2=O)c2ccccc21,58.4% (active),149%
CN1C(=O)/C(=C/c2ccc(N3CCCCCC3)o2)C(=O)NC1=S,103% (active),52.7%

SMILES,inhibition (at 20 µM),inhibition [1]
CCC(=O)c1cn(Cc2ccccc2)c2ccccc12,-1.1% (inactive),–
CN1C(=O)/C(=C\c2ccc(N3CCCCC3)o2)C(=O)NC1=S,151% (inactive),–
CCOC(=O)C1(c2ccccc2)CCN(CCC(=O)Nc2ccccc2OC)CC1,1.8% (inactive),–
O=C1NC(=O)N(c2ccc(Cl)cc2)C(=O)/C1=C\c1ccc(Sc2nc3ccccc3[nH]2)o1,60.1% (inactive),26%
O=C1NC(=O)N(c2cccc(Cl)c2)C(=O)/C1=C\c1ccc(Sc2nc3ccccc3[nH]2)o1,78.9% (active),–
CC(=O)c1ccccc1NC(=O)C1C2CCC(O2)C1C(=O)O (stereo not drawn),0% (inactive),–
CCOc1cccc(N2C(=O)/C(=C/c3ccco3)C(=O)NC2=S)c1,15.4% (inactive),–
CCN(CC)c1ccc(/C=N/c2sc3c(c2C#N)C2CCN3CC2)c(O)c1,120% (active),193%
CCOC(=O)C1CCN(C(C)C(=O)c2c(C)[nH]c3cc(C)ccc23)CC1 (stereo not drawn),8.4% (inactive),–
CC1CC2(O)c3no[n+]([O-])c3CCC2N1O (stereo not drawn),1.4% (inactive),–
O=C(NCc1ccccn1)c1ccccc1Cl,-1.3% (inactive),–
COCCNC(=O)Cn1cc(/C=C2\C(=O)NC(=O)N(c3cccc(C)c3C)C2=O)c2ccccc21,90.2% (active),50.7%
CCOC(=O)c1cc(CC)sc1/N=C/C1C(=O)NC(=S)NC1=O,30.8% (inactive),–
CCOc1ccc(-n2c(O)c(/C=C3\C=Nc4ccccc43)c(=O)[nH]c2=O)cc1,166% (inactive),–
CCN(CC)C(=O)Cn1cc(C=C2C(=O)N(C)C(=O)N(C)C2=O)c2ccccc21,9.3% (inactive),–
O=C1N(c2cccc(Cl)c2)C(c2cccnc2)N2CCCN12 (stereo not drawn),-0.5% (inactive),–
O=C1NC(=O)N(c2ccc3c(c2)OCO3)C(=O)/C1=C\c1ccc(N2CCCCC2)o1,112% (active),70.4%
Cc1ccccc1N1C(=O)NC(=O)/C(=C/c2ccc(N3CCOCC3)o2)C1=O,124% (active),80.2%
CC/C(=N\NC(=O)c1ccccc1O)c1c(O)n(C2CCCCC2)c(=O)[nH]c1=O,51.3% (inactive),46.2%
Cc1cc(/C=C2\C(=O)NC(=O)N(Cc3ccccc3Cl)C2=O)c(C)n1-c1ccc(C(=O)O)cc1,67.8% (inactive),40.6%
COC(=O)Cn1cc(C=C2C(=O)N(C)C(=O)N(C)C2=O)c2ccccc21,118% (active),98.7%
Cc1cc(NC(=O)C(Cl)(Cl)Cl)no1,1% (inactive),–
O=c1[nH]c(=O)n(CC2CCCO2)c(O)c1/C=C1\C=Nc2ccccc21 (stereo not drawn),5.1% (inactive) and 14.6% (inactive),–
